Results reported in a collection of fitness landscapes (doi:10.1016/j.celrep.2020.107928).
In all, about 81,000 sequences were measured (“one-hybrid fitness for binding NBS DNA”: median about -0.1, highest 2% from about 0.36 on). Many of the other results were omitted from the sample, so the highest values are more common in it than they were.

B1: Caulobacter ParB omega fusion; a variant is named by its letters at X, in order, B8GW30 (parent)
chain: MESVVVGEPGMSEGRRGLGRGLSALLGEVDAAPAQAPGEQLGGSREAPIEILQRNPDQPRRTFREEDLEDLSNSIREKGVLQPILVRPSPDTAGEYQIVAGERAWRAAQRAGLKTVPIMVRELDDLAVLEIGIIENVQRADLNVLEEALSYKVLMEKFERTQENIAQTIGKSXSHVANXMRLLXLPDEVQSYLVSGELTAXHARAIAAAADPVALAKQIIEGGLSVRETEALARKAPNLSAGKSKGGRPPRVKDTDTQALESDLSSVLGLDVSIDHRGSTGTLTITYATLEQLDDLCNRLTRGI

Variants of: B1
Assay: one-hybrid fitness for binding NBS DNA (the Noc-binding site; scaled: cognate 1, non-cognate 0); higher = stronger binding
Details: with NBS DNA site
Procedure, shortened: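 Bacterial one-hybrid selection in E. coli USO rpoZ- hisB- pyrF- with a HIS3 reporter carrying the site 19 bp from the promoter, screening Caulobacter ParB libraries with four specificity codons randomised (NNS). Cells grew 48 hours at 37°C on M9-minus-histidine plus 0.1 mM IPTG and 5 mM 3-AT. Plasmids before and after selection were Illumina-sequenced, three replicate libraries pooled, and variants under 10 reads dropped. Fitness is the log change in variant-to-wild-type read ratio, rescaled to cognate 1, non-cognate 0.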

one-hybrid fitness for binding NBS DNA, 0.337:
QCKD

one-hybrid fitness for binding NBS DNA, 0.393:
QAKV
QCCS

one-hybrid fitness for binding NBS DNA, 0.431:
QRHQ

one-hybrid fitness for binding NBS DNA, 0.674:
KRRT

one-hybrid fitness for binding NBS DNA, 0.406:
QKKV

one-hybrid fitness for binding NBS DNA, 0.447:
RHHR

one-hybrid fitness for binding NBS DNA, 0.778:
QRKS

one-hybrid fitness for binding NBS DNA, 0.296:
QSCS

one-hybrid fitness for binding NBS DNA, 0.238:
QCHC

one-hybrid fitness for binding NBS DNA, 0.263:
QSLS

one-hybrid fitness for binding NBS DNA, 0.599:
QTKV

one-hybrid fitness for binding NBS DNA, 0.613:
KRYT

one-hybrid fitness for binding NBS DNA, 0.38:
QMCS

one-hybrid fitness for binding NBS DNA, 0.202:
QPVS

one-hybrid fitness for binding NBS DNA, 0.437:
QRHC
QRHN

one-hybrid fitness for binding NBS DNA, 0.537:
KRGT

one-hybrid fitness for binding NBS DNA, 0.469:
KRLT

one-hybrid fitness for binding NBS DNA, 0.853:
QIKR

one-hybrid fitness for binding NBS DNA, 0.339:
QMAA

one-hybrid fitness for binding NBS DNA, 0.271:
QIVR

one-hybrid fitness for binding NBS DNA, 0.561:
QRVS

one-hybrid fitness for binding NBS DNA, 0.448:
RHQR
RHSR

one-hybrid fitness for binding NBS DNA, 0.513:
KRQT

one-hybrid fitness for binding NBS DNA, 0.558:
KRCT

one-hybrid fitness for binding NBS DNA, 0.433:
RVCT

one-hybrid fitness for binding NBS DNA, 0.481:
KRIT
RMNS

one-hybrid fitness for binding NBS DNA, 0.381:
QCVS

one-hybrid fitness for binding NBS DNA, 0.347:
QRHF

one-hybrid fitness for binding NBS DNA, 0.317:
QTES

one-hybrid fitness for binding NBS DNA, 1.08:
QCKR

one-hybrid fitness for binding NBS DNA, 0.267:
QIKV

one-hybrid fitness for binding NBS DNA, 0.228:
QSVS

one-hybrid fitness for binding NBS DNA, 0.577:
RVRS

one-hybrid fitness for binding NBS DNA, 0.342:
QLKV

one-hybrid fitness for binding NBS DNA, 0.718:
QRHS

one-hybrid fitness for binding NBS DNA, 0.403:
RHGR
QRHG

one-hybrid fitness for binding NBS DNA, 0.479:
QCKV

one-hybrid fitness for binding NBS DNA, 0.305:
KRPT

one-hybrid fitness for binding NBS DNA, 0.313:
QAKG

one-hybrid fitness for binding NBS DNA, 0.979:
QSKR

one-hybrid fitness for binding NBS DNA, 0.438:
QRHM

one-hybrid fitness for binding NBS DNA, 0.229:
QSKP

one-hybrid fitness for binding NBS DNA, 0.44:
QHKV

one-hybrid fitness for binding NBS DNA, 0.404:
QRKP

one-hybrid fitness for binding NBS DNA, 0.656:
RHRR

one-hybrid fitness for binding NBS DNA, 0.318:
QLKM

one-hybrid fitness for binding NBS DNA, ≤ 0.2:
STSG
QAVV
QKCV
QRPV
QPKV
QKVV
QAQV
NHES
WMIP
VPEL
KIDS
YGSP
QTIV
QHVV
QTVV
QSVV
QHDV
QMNV
QMVV
TFNG
WQMG
FYPI
VPIG
DNCR
MCLS
LFAP
LAIW
QHAA
QSFA
QPFA
QVCG
AEFL
MPNG
KAET
KCST
KRHP
KRGH
KCHT
KPET
DRST
KCGT
LDCV
DSPG
EQLY
TMSQ
VICL
MMNR
KRCD
DRYT
KCIT
NRCT
KCYT
NRRT
FRGT
HAIS
WVIG
TARF
LMCG
PVMR
SKSN
CRIR
HDNF
TALC
MHTW
KPWT
KRQP
KCQT
KCLT
KPLT
NRWT
ELNV
NLKK
FRPG
HKCG
PFLC
RHHH
RHHP
RHPR
RHIR
EMNR
WDGG
QAEP
ADMS
PVLV
NCEV
SRIS
DRYY
RHGP
RHSH
RHSD
RHGH
MNYT
VDVI
YLRS
PAHQ
SSQC
FTTS
SMHC
QTIP
QTCP
QPLS
QTCN
CPTM
DVLM
WVEG
TFRM
MYPF
EAVR
PVAE
QTQP
QTWN
QMCP
NTRS
QMCD
QTQN
QTWP
MSSN
FFKL
LPTN
HFHL
QSEF
TASS
DAGG
DEKT
QPCS
QTLD
QTLP
ERTA
TLTL
EMRG
RSDS
RMDS
RPNS
RLDS
RLND
RSND
RMNP
PYGH
TCDT
SICL
ITNT
QLLN
QPKP
AWRM
VLCG
GDPR
GMNC
GYHN
GMFV
GDMV
PAFV
GFQR
KNLN
QIIR
SPHS
GILL
CSWG
VYLS
RVCN
RVCY
RVCM
RVCH
RVRN
RVCD
RVCP
TIPT
LYLM
HSTN
NRKS
DRKS
ANSS
LCGR
TETQ
TNPC
YPLP
YFGS
QNIT
ATQS
NPLV
QPKH
QRPH
QRVD
QRVP
EGSD
SHRM
SFTP
GMTV
AWKC
HLVG
QNYP
MSYR
KGQY
LHCR
RKVV
RPMF
YCQV
FVKY
QSHQ
QSHM
QSHC
QCHM
QPHG
QCHG
TMAD
KMQL
QPHH

one-hybrid fitness for binding NBS DNA, 0.588:
QRKV

one-hybrid fitness for binding NBS DNA, 0.617:
QRAA

one-hybrid fitness for binding NBS DNA, 0.34:
QLVR

one-hybrid fitness for binding NBS DNA, 0.811:
QTRS

one-hybrid fitness for binding NBS DNA, 0.314:
QTPS

one-hybrid fitness for binding NBS DNA, 0.508:
RSNS

one-hybrid fitness for binding NBS DNA, 0.285:
QEKR

one-hybrid fitness for binding NBS DNA, 0.495:
QTCS

one-hybrid fitness for binding NBS DNA, 0.436:
RVCR

one-hybrid fitness for binding NBS DNA, 0.932:
QLKR

one-hybrid fitness for binding NBS DNA, 0.405:
QPKR

one-hybrid fitness for binding NBS DNA, 0.557:
RCNS

one-hybrid fitness for binding NBS DNA, 0.259:
QRVN

one-hybrid fitness for binding NBS DNA, 0.32:
QDKR

one-hybrid fitness for binding NBS DNA, 0.387:
RHYR
QRVH

one-hybrid fitness for binding NBS DNA, 0.493:
RLNS

one-hybrid fitness for binding NBS DNA, 0.61:
QRHH

one-hybrid fitness for binding NBS DNA, 0.494:
QRFA

one-hybrid fitness for binding NBS DNA, 0.573:
KRST
QRKN

one-hybrid fitness for binding NBS DNA, 0.358:
QGKR
QAVR
QRHI

one-hybrid fitness for binding NBS DNA, 0.377:
QRKD

one-hybrid fitness for binding NBS DNA, 0.256:
RHWR

one-hybrid fitness for binding NBS DNA, 0.501:
KRET

one-hybrid fitness for binding NBS DNA, 0.424:
QMKV

one-hybrid fitness for binding NBS DNA, 0.398:
QSKV
QTIS

one-hybrid fitness for binding NBS DNA, 0.507:
QTYS

one-hybrid fitness for binding NBS DNA, 0.669:
KRWT

one-hybrid fitness for binding NBS DNA, 0.329:
RHLR

one-hybrid fitness for binding NBS DNA, 0.203:
QSKD
WWKR

one-hybrid fitness for binding NBS DNA, 0.444:
QTWS
RVCS

one-hybrid fitness for binding NBS DNA, 0.303:
QRHP

one-hybrid fitness for binding NBS DNA, 0.269:
QCHQ

one-hybrid fitness for binding NBS DNA, 0.351:
RVYS

one-hybrid fitness for binding NBS DNA, 0.651:
KRHT

one-hybrid fitness for binding NBS DNA, 0.294:
QRHD

one-hybrid fitness for binding NBS DNA, 0.333:
QCHH

one-hybrid fitness for binding NBS DNA, 0.272:
QRVV

one-hybrid fitness for binding NBS DNA, 0.982:
QAKR

one-hybrid fitness for binding NBS DNA, 0.504:
QTQS

one-hybrid fitness for binding NBS DNA, 0.426:
QTLS

one-hybrid fitness for binding NBS DNA, 0.315:
KCRT

one-hybrid fitness for binding NBS DNA, 0.382:
QCLS

one-hybrid fitness for binding NBS DNA, 0.766:
QRKH

one-hybrid fitness for binding NBS DNA, 0.331:
RFNS

one-hybrid fitness for binding NBS DNA, 0.221:
QTIH
